TDP1 cell CPT – DT40-hTDP1 cell growth loss with CPT; chicken DT40 Tdp1-/-;hTDP1 cells + 20 nM CPT, ATP luminescence, 48 h; Potency, µM (top dose mostly 46.2 µM), for the others: at the top dose activity change, negative = growth inhibition, actives largely listed as inhibitors; actives 12% (n = 420,000); AID 686979; also: nearly all actives have a fitted effect of over 55% in size
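Chicken DT40 Tdp1-/- cells complemented with human TDP1, 400 cells/well, exposed to compounds plus 20 nM camptothecin for at least 48 h at 37 C; viability read as ATP content by CellTiter-Glo luminescence.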
Gal4-VP16 FLuc – counter-screen for ROR gamma inhibitors: Gal4-VP16 reporter; actives 3.5% (n = 310,000); Drosophila S2 Gal4-VP16 UAS-luciferase, luminescence, 20 h; Potency, µM (series often up to 53.6 µM), for inactives: top-dose activity, negative = inhibition, usual class: inhibitors; AID 2546;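 also: Gal4-VP16 expression switched on by copper sulfate through the metallothionein promoter; nearly all actives have a fitted effect of over 50% in size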
TDP1 block – blocks human tyrosyl-DNA phosphodiesterase 1 | recombinant TDP1, AlphaScreen DNA substrate cleavage | actives 0.28% (n = 350,000) | Q9NUW8 | Potency, µM (highest dose often 130 µM), without a hit: top-dose activity change, negative = inhibition, usual class: inhibitors; also: nearly all actives have a fitted effect of over 40% in size
Target sequence (Q9NUW8 whole entry, looked up): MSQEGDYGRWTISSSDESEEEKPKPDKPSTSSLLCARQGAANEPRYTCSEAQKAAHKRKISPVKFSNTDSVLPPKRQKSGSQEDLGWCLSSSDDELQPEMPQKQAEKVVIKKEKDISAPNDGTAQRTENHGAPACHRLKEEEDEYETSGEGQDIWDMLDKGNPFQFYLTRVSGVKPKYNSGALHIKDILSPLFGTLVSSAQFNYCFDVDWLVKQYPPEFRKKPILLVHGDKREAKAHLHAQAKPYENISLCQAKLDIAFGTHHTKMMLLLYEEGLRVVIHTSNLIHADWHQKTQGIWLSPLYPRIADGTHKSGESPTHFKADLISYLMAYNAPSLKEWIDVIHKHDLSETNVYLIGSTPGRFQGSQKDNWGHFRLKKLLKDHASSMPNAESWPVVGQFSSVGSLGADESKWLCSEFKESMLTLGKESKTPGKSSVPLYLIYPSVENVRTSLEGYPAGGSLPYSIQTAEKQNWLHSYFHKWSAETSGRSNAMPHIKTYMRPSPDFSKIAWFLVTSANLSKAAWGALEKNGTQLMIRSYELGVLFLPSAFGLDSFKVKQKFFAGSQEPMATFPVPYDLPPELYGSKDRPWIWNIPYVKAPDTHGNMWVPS
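AlphaScreen read-out: signal falls as enzyme removes the 3' tyrosine-FITC from a 5'-biotinylated DNA oligo (15 nM, 5 min, RT). Enzyme was E. coli-made recombinant Tdp1 at 1 nM, exposed to compound for 15 min beforehand; beads 10 ug/ml, 10 min.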
RORg inh – blocks mouse ROR gamma transcriptional activity | Potency, µM (doses to about 53.6 µM), for inactives: at the highest dose activity change, negative = inhibition, actives largely listed as inhibitors | P51450 | Drosophila S2 Gal4-RORgamma UAS-luciferase reporter, 20 h | actives 5.4% (n = 310,000); also: nearly all actives have a fitted effect of over 60% in size
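ROR gamma transcriptional activity was tracked as Gal4-UAS luciferase output in stably transfected Drosophila Schneider cells, with compound added 1 hr before 700 uM copper sulfate induction and a 20 hr ambient-temperature incubation.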
TDP1 cell noCPT – qHTS for Inhibitors of human tyrosyl-DNA phosphodiesterase 1 (TDP1): qHTS in cells in absence of CPT. Potency, µM (highest dose often 46.2 µM), for the others: at the top dose activity change, negative = growth inhibition, most hits filed as inhibitors. DT40 Tdp1-/- hTDP1 cells, no CPT, ATP luminescence, 48 h. AID 686978, 2013. actives 15% (n = 420,000); also: nearly all actives have a fitted effect of over 55% in size
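Camptothecin absent (DMSO only). Human TDP1-complemented DT40 knockout cells, 400 cells/well, 37 °C for minimum 48 hr; ATP measured via CellTiter-Glo, 30 min dark incubation, luminescence.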
Numbers without * were called inactive; u = inconclusive; x = not tested or not shown; [ ] = dose if it differs, or a comment. Rows were chosen to be rich in hits. Some 19% of all compounds tested hit in one or more screens of this group. Calls follow the shape of the dose curve; as a rule, active = well fitted curve in the direction sought with a large enough effect; inconclusive = small, poorly fitted or top-dose-only effect, or another doubt; inactive = no such curve, though single readings can be large; an effect the other way counts as inactive or inconclusive. % is scaled to controls: 0 for no effect and ±100 for the full control effect; potency is read from the fitted curve at half-maximal effect.

SMILES | TDP1 cell CPT | Gal4-VP16 FLuc | TDP1 block | RORg inh | TDP1 cell noCPT
Brc1c(CSc2nncn2-c2ccccc2)nc2sccn12 | 1% | -11% | 6% | -3% | 2%
CCn1cc(CN(C)C(=O)/C=C/c2ccc([N+](=O)[O-])cc2)c(C)n1 | u | 0% | 2% | 38% | 15µM*
COc1cc(NS(=O)(=O)c2c(C)[nH]c(C)c2C(=O)N2CCCC2)cc(OC)c1OC | -4% | -4% | 3% | 0% | 19%
CCOC(=O)c1c(C)[nH]c(C)c1S(=O)(=O)N1CCCC(C(=O)Nc2ccc(F)cc2F)C1 (stereo not given) | u | x | 5% | x | -28%
COc1ccc(N2C(=O)CC(Sc3nc(C)cc(C)c3C#N)C2=O)cc1 (stereo not given) | -2% | u | 0%[56.1 µM] | u | -17%
O=C1CCCCC1C(O)c1ccc(Cl)cc1 (stereo not given) | x | -2% | -1% | 11% | x
CC(=O)N1CCCc2cc(S(=O)(=O)N3CCCC(C(=O)Nc4cc(C)ccc4C)C3)ccc21 (stereo not given) | u | -2% | 1% | -4% | -29%
S=C(Nc1cccnc1)Nc1ccccc1Br | 16% | -8% | -5% | -13% | -18%
CCn1c(=O)sc2cc(NS(=O)(=O)c3ccc(C)cc3)ccc21 | u | x | 2% | x | u
C=CCc1ccccc1OCC(=O)N/N=C/c1ccc(OC(C)=O)cc1OC(C)=O | 5.8µM* | u | 8% | 7.1µM* | 6.5µM*
C1=CC2=NC34CCCCC3CC3=C(CCCC3)N4C2=CC1=NC1CCCCC1 (stereo not given) | 5.2µM* | x | x | x | 5.2µM*
Cc1ccc(NC(=S)N/N=C/c2ccc([N+](=O)[O-])s2)cc1 | u | 16µM* | 0% | 7.1µM* | u
COc1ccc(OC)c(NC(=O)Cn2c(=O)n(Cc3nc(C)no3)c(=O)c3ccccc32)c1 | -4% | x | 0% | x | 3%
COC(=O)C1CC(O)CN1S(=O)(=O)c1cccs1 (stereo not given) | 26% | -7% | 2% | 12% | 14%
COC(=O)Cc1c(C)c2cc3c(c(C)c2oc1=O)OCN(CCc1ccc(F)cc1)C3 | u | x | 9% | x | u
CC(C)CCNC(=O)c1sc2ccc(S(=O)(=O)N3CCCCC3)cc2c1N | 23µM* | -20% | 1% | 10% | 21µM*
N/C(=N\OC(=O)Cc1ccccc1)c1cccc(Br)c1 | -4% | 18% | -8% | 32% | 10%
COc1ccc(C2Nc3ccccc3C(=O)N2Cc2cccc3ccccc23)cc1COc1ccc(NC(C)=O)cc1 (stereo not given) | x | x | 2% | x | x
COc1ccc(-c2c(-c3ccc(OC)c(F)c3)c3ccccc3n2C)cc1 | -1% | x | 5% | x | -29%
COc1ccc(OCc2cccc(C(=O)NN)c2)cc1 | u | u | 3% | 14µM* | -2%
O=C(CSc1n[nH]c(-c2ccc(F)cc2)n1)NCc1ccccc1Cl | u | x | 5% | x | u
CCc1cccc(NC(=O)Cc2ccc(OC)c(OC)c2)c1 | u | u | 0% | -1% | 13µM*
C=CCOc1c(Cl)cc(C(=S)N2CCCC2)cc1OCC | 5.8µM* | u | x | 13µM* | 7.3µM*
O=C(CCS(=O)(=O)c1ccc(Cl)cc1)NCCc1c[nH]c2ccccc12 | -25% | 8% | 5% | 1% | -16%
COc1cc(OC)c(NC(=O)C2CCCN(c3ncnc4c3nc3n4CCCCC3)C2)cc1Cl (stereo not given) | u | x | 1% | x | 15µM*
SMILES | TDP1 cell CPT | Gal4-VP16 FLuc | TDP1 block | RORg inh | TDP1 cell noCPT
O=C(CC[C@H]1O[C@@H](n2ccc(=O)[nH]c2=O)[C@H](O)[C@@H]1O)N[C@H](Cc1ccccc1)C(=O)NCCCc1ccccc1 | -7% | x | x | x | 1%
CC1=NN(c2ccccc2)C(=O)/C1=C/c1cccc(C)c1 | u | 1% | x | 33% | u
C=C1CCN([C@@H](CC(C)C)C(=O)NCCC(C)C)S(=O)(=O)c2ccccc21 | u | x | x | x | 23µM*
COc1ccc(-c2cc(C(F)(F)F)nc(SCC(=O)Nc3sc4c(c3C#N)CCC4)n2)cc1 | u | 3% | -3% | 5% | 5.8µM*
COc1cc(Cl)c(C)cc1NC(=O)CSC | -2% | 20% | 5% | -33% | 4%
Cc1cccc(N2CCN(C(=O)c3ccccc3OCc3c(C)noc3C)CC2)c1C | 18µM* | x | -7%[0.505 µM] | x | 16µM*
O=C(Oc1ccc(Br)cc1C(=S)N1CCOCC1)c1ccc([N+](=O)[O-])cc1[N+](=O)[O-] | 21µM* | -25% | 7% | -18% | u
COc1cc2cc(CN(CCCN3CCOCC3)Cc3nnnn3Cc3ccccc3)c(=O)[nH]c2cc1OC | -2% | 5% | 2% | 0% | -5%
CCC(C)(C)NC(=O)C(c1ccccn1)N(C(=O)c1csnn1)c1ccc(C)c(C)c1 (stereo not given) | 1% | -20% | 6% | 7% | 0%
CCC/C=C/c1ccc(CN2C(C)C(=O)N(Cc3cn(CCC4OCCCO4)nn3)CCS2(=O)=O)cc1 (stereo not given) | u | x | x | x | 13µM*
Cc1sc2nc(CN3CCCCC3)nc(Nc3ccc4c(c3)OCCO4)c2c1C | 0% | 8% | 6% | -33% | 2%
CN(C)S(=O)(=O)c1cccc(C(=O)OCC(=O)c2c(N)n(C)c(=O)n(C)c2=O)c1 | 12% | 4% | 5% | 60% | -4%
Cn1c(=O)c2c(ncn2Cc2cc(-c3ccccc3)no2)n(C)c1=O | u | 0% | 7% | u | 26µM*
CSCC[C@H](NS(=O)(=O)c1ccc(C)cc1)C(=O)N1CCC(C(=O)N[C@@H](Cc2ccccc2)C(=O)O)CC1 | 20% | -9% | x | -5% | 2%
CCOc1ccc(S(=O)(=O)N2CCN(C(=O)Cc3ccc(S(=O)(=O)N4CCOCC4)s3)CC2)cc1 | u | x | 2% | x | 23µM*
CN1c2ccccc2C(=O)/C(=C\Nc2ccc(F)cc2F)S1(=O)=O | -24% | 8% | 1% | -18% | -16%
COc1cc(N/N=C/c2ccccc2O)ncn1 | 1.6µM* | 7.1µM* | 7% | 7.1µM* | 1.5µM*
CCOC(=O)Cc1cc(=O)n2[nH]c(C)c(-c3ccc(Cl)cc3)c2n1 | 16µM* | u | 12% | 11µM* | 11µM*
O=C(OCC(=O)c1cccs1)c1cccc(C(=O)OCC(=O)c2cccs2)n1 | 0% | u | 5% | -4% | -5%
O=C1Nc2ccccc2-c2nnnn2C1N1CCC(Cc2ccccc2)CC1 (stereo not given) | u | x | x | x | 18µM*
CC(C)Cn1c(N)c(C(=O)COC(=O)c2ccc(F)cc2)c(=O)n(C)c1=O | u | 5% | 6% | u | u
O=C(N/N=C/C=C/c1ccccc1)c1cccnc1 | 21µM* | u | 7% | 5.6µM* | u
CCOc1ccc(NC(=O)c2nc(S(=O)(=O)Cc3ccccc3F)ncc2Cl)cc1 | 0.37µM* | x | -2% | x | 0.33µM*
Cc1ccc(S(=O)(=O)N2CCN(Cc3nnc(-c4c(-c5ccccc5)noc4C)o3)CC2)cc1 | 15µM* | x | 1% | x | 15µM*

Source: PubChem BioAssay (National Center for Advancing Translational Sciences (NCATS))
